# Measured values reported in PMC4336329 (PLoS ONE, 2015).
# Among all 310,000 compounds or so, about 14,000 (4.5%) showed an effect of 50% or more. Effects have a minus sign here. What follows is part of a selection rich in strong results, with near analogues and random picks from the rest.
# Target: human ether-à-go-go-related gene (hERG) potassium channel (human, UniProt Q12809)
# Experiment: primary screen, population patch clamp on CHO cells stably expressing hERG; higher = less effect of the substance
# 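Further: peak tail current of the secondary pulse compared with the same well before compound.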
# human ether-à-go-go-related gene (hERG) potassium channel, sequence (Q12809 whole entry, looked up): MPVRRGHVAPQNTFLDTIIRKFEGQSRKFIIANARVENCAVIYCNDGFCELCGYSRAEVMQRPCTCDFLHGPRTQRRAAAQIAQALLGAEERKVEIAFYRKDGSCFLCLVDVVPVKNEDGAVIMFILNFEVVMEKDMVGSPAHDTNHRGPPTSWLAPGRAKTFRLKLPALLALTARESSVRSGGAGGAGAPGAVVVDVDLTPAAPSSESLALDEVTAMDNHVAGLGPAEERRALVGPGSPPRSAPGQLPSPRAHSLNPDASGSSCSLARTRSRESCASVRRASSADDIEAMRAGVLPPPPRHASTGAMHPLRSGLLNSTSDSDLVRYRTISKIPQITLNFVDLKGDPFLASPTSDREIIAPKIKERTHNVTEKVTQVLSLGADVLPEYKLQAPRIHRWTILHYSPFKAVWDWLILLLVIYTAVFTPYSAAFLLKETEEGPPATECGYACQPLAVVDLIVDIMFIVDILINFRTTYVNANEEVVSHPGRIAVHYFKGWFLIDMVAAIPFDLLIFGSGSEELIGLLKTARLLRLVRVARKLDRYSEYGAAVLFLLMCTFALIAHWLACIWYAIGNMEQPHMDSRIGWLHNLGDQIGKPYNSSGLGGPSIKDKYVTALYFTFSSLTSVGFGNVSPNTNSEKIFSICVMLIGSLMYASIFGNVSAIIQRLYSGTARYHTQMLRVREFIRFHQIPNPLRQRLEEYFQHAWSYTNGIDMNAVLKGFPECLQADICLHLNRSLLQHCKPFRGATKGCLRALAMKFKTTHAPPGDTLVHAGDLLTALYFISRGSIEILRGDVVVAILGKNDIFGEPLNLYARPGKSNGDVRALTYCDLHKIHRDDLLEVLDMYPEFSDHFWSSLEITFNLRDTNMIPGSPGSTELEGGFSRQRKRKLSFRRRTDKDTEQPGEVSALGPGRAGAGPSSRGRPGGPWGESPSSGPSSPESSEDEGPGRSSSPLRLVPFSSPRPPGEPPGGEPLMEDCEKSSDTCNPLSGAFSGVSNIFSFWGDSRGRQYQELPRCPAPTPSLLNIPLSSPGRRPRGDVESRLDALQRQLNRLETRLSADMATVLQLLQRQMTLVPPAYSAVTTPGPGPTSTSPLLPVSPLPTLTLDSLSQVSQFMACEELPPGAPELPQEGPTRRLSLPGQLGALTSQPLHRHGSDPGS
row,SMILES,"hERG current change (%, negative = inhibition) at 10uM [%]"
1,COc1cc(Cl)c(C)cc1NC(=O)CCCn1c(=O)oc2ccccc21,-58.7
2,Cn1c(=O)n(CCCOc2ccc(Cl)cc2)c2ccccc21,-13.7
3,COc1ccc(CSc2cccc3cccnc23)cc1[N+](=O)[O-],1.59
4,CC1CCCCN1C(=O)NC1CC(=O)N(c2ccc3c(c2)OCCO3)C1 (centres unmarked),5.7
5,CCCC(=O)c1ccc(N2CCN(C(=O)OCC)CC2)c(F)c1,-14.2
6,O=C(O)c1ccc(NC(=O)c2cccc(C(=O)Nc3ccc(C(=O)O)cc3)c2)cc1,7.31
7,O=C(Nc1ccccc1)C1CCCN(C(=O)c2ccc(Cl)cc2)C1 (centres unmarked),-9.92
8,O=C(Nc1ccc(Br)cc1)C1CCN(C(=O)c2ccco2)CC1,-14
9,O=C(NC1CCCC1)c1cc(-c2ccc(Cl)cc2Cl)on1,7.16
10,CCCCN(CC)Cc1c(C)[nH]c2c(ccc3ccccc32)c1=O,-74.3
11,CN1CC(C(=O)c2ccc(F)cc2)C(c2c(F)cccc2Cl)C1 (centres unmarked),-65.7
12,Cc1ccn2c(NCc3ccc4c(c3)OCO4)c(-c3ccc(O)cc3)nc2c1,-11.6
13,O=S(=O)(Nc1nc2ccccc2nc1NCC1CCCO1)c1ccc(F)cc1 (centres unmarked),-1.06
14,Cn1cc(Br)c(C(=O)N/N=C/c2cccc(OC3CSC3)c2)n1,-2.36
15,O=C1CCCN1CCCNC(=S)Nc1ccc(Br)cc1Cl,-2.97
16,O=C(C1CCCN1S(=O)(=O)c1cccc2nsnc12)N1CCN(c2ccc(F)cc2)CC1 (centres unmarked),-69.3
17,OCC1(Cc2ccccc2)CCN(Cc2cccc(F)c2F)CC1,-11.3
18,CCCC(=O)Nc1cc(C(=O)O)ccc1S(=O)(=O)c1ccc(C)cc1,11.6
19,CCN(CC)c1cccc(OCC(=O)N(C)CCC#N)c1,18.9
20,Cc1ccc(-c2ccc(=O)n(CC(=O)NCCN3C(C)CCCC3C)n2)cc1 (centres unmarked),0.00388
21,Cl.O=C(CN1CCOCC1)Nc1ccc(OC(F)(F)F)cc1,-8.1
22,O=S(=O)(c1ccc(Br)cc1)N1CCCN(Cc2cccc(F)c2)CC1,-17.9

row,SMILES,"hERG current change (%, negative = inhibition) at 10uM [%]"
1,Cc1c(NC(=O)c2ccc(F)cc2)c(=O)n(-c2ccccc2)n1C,11.2
2,O=C(CSc1ccccc1)Nc1ccc(N2CCOCC2)c(F)c1,11.8
3,Cc1ccc(N2CC(NC(=O)N3CCN(C(=O)c4ccco4)CC3)CC2=O)cc1 (centres unmarked),-52.6
4,O=C(c1cc([N+](=O)[O-])ccc1Cl)N1CCN(c2ccc([N+](=O)[O-])cc2)CC1,-73.6
5,O=C(Nc1ccc(C(F)(F)F)cc1)c1cc(-c2cccnc2)nc2ccc(Br)cc12,-16.2
6,CCc1ccccc1NC(=O)c1ccc(-c2csc(C)n2)cc1,-12.4
7,O=C(NCCN1CCOCC1)C(=O)NCc1ccc2c(c1)OCO2,22.8
8,CC1CCN(C(=O)CN(c2ccc3c(c2)OCCO3)S(=O)(=O)c2ccccc2)CC1,-26.6
9,CCN(CC)CCCN(Cc1cc2cc3c(cc2[nH]c1=O)OCO3)C(=S)NCCOC,5.4
10,Cl.OC(CN1CCN(Cc2ccccc2)CC1)c1ccc(F)cc1 (centres unmarked),-67.9
11,CN(C)S(=O)(=O)N1CCC(CO)(Cc2cccc(C(F)(F)F)c2)CC1,-4.25
12,CC(=O)Nc1ccc(SCC(=O)Nc2oc(C)c3c(C)n[nH]c(=O)c23)cc1,8.72
13,O=C(NCCCN1CCN(c2ccc(F)cc2)CC1)C1CCCN(c2ncnc3c2nc2n3CCCCC2)C1 (centres unmarked),-66.3
14,CN(C)c1ccc(/C=C(\C#N)c2ccccn2)cc1,-6.97
15,O=C(/C=C/c1cccc([N+](=O)[O-])c1)N1CCN(Cc2ccccc2)CC1,-47.5
16,CC(C)(C)n1nnnc1C(c1cccnc1)N1CCN(c2ccccc2)CC1 (centres unmarked),-8.19
17,O=C(NCCN1CCOCC1)c1ccc(Cl)c([N+](=O)[O-])c1,16.5
18,Cc1cc(C)n(CCNC(=O)c2cc(COc3ccc4ncccc4c3)on2)n1,-3.15
19,CCNCc1cc(Cl)c(OCc2ccccc2)c(OCC)c1.Cl,-8.51
20,CC(=O)Nc1ccc(N2CCN(c3ccc(F)cc3)CC2)cc1,18.4
21,COc1ccccc1OCCNC(=O)/C=C/c1ccc([N+](=O)[O-])cc1,-49.2
22,Nc1ccccc1SCC1CSc2nc3ccccc3c(=O)n21 (centres unmarked),-45.2

row,SMILES,"hERG current change (%, negative = inhibition) at 10uM [%]"
1,COc1ccc(Nc2nc(N)nc(CN3CCC(Cc4ccccc4)CC3)n2)cc1,-79
2,O=C(O)C1C2CCC(O2)C1C(=O)Nc1ccc(F)c(F)c1 (centres unmarked),26.5
3,CCN1CCN(c2cc(N3CCc4ccccc4C3)c(F)cc2[N+](=O)[O-])CC1,-51.9
4,CCn1c(=N)n(CCOc2ccc(OC)cc2)c2ccccc21,-55.1
5,Cc1nn(S(=O)(=O)c2ccc(Cl)cc2)c(C)c1S(=O)(=O)N1CCOCC1,20.9
6,COc1ccc(N2CCN(C(=O)Cn3ncc4c([nH]c5ccccc54)c3=O)CC2)cc1,9.02
7,O=C(CSc1nnc(CNc2ccc(F)cc2)o1)N1CCN(C(=O)c2ccco2)CC1,-50.8
8,O=C(N/C(=C\c1ccco1)C(=O)N1CCC(O)CC1)c1ccccc1,27.7
9,CC(=O)Nc1ccc(NC(=O)C2CCCN(S(=O)(=O)c3ccc(-n4cnnn4)cc3)C2)cc1 (centres unmarked),0.72
10,CCOc1ccc(C(=O)NCC(=O)OCC(=O)Nc2ccccc2OC)cc1,-18.1
11,OC(COc1ccc(F)cc1Cl)CN1CCC(Cc2ccccc2)CC1 (centres unmarked),-84.6
12,COc1ccc(OC)c(Nc2c3ccccc3nc3ccccc23)c1,-11
13,NS(=O)(=O)c1ccc(NCCCn2ccnc2)c([N+](=O)[O-])c1,8.43
14,Cc1ccc(NC(=O)C(C)Sc2nnc(C3CC3)n2C2CC2)cc1S(=O)(=O)N1CCOCC1 (centres unmarked),-51
15,O=C(NCc1ccncc1)/C(=C/c1cccc([N+](=O)[O-])c1)NC(=O)c1ccccc1,-71
16,COc1ccc(NC(=O)COc2ccccc2F)cc1S(=O)(=O)N1CCCCC1,6.02
17,COCCNC(=S)N1CCN(c2ccc(Cl)cc2)CC1,-12.9
18,CCC(CC)C(=O)Nc1cc([N+](=O)[O-])ccc1F,-2.25
19,CC(=O)c1ccc(Sc2nnc(C)s2)c([N+](=O)[O-])c1,1.07
20,CC(=O)Oc1ccc2nc(CN3C(=O)c4ccc([N+](=O)[O-])cc4C3=O)oc(=O)c2c1,10
21,COC(=O)c1ccc(NC(=O)CSc2nnc(C3CC3)n2C)cc1,-4.59
22,O=C(c1ccc(Cn2c(=O)[nH]c3ccccc3c2=O)cc1)N1CCN(c2ccc(F)cc2)CC1,-15.5

row,SMILES,"hERG current change (%, negative = inhibition) at 10uM [%]"
1,O=C(Cn1c(=O)n(CC2CCCO2)c(=O)c2ccccc21)c1ccc(Cl)c(Cl)c1 (centres unmarked),-16.4
2,Cc1nc(NCCc2ccc(S(N)(=O)=O)cc2)c2c(C)c(C)sc2n1,4.01
3,CCc1cccc2c(C(=O)CSc3nncn3C)c[nH]c12,7.69
4,O=C(Nc1ccccc1)/C(=C\c1ccco1)NC(=O)c1ccco1,-6.57
5,Cc1nc2scc(C)n2c(=O)c1S(=O)(=O)N1CCN(c2ccc([N+](=O)[O-])cc2)CC1,-12
6,COc1ccc(N(CC(=O)N2CCc3ccccc32)S(=O)(=O)c2c(C)n[nH]c2C)cc1,-18.6
7,Cc1onc(-c2ccccc2)c1CNC(=O)C1COc2ccccc2O1 (centres unmarked),-23
8,CCOC(=O)CC(=O)Nc1c(C)cc(C)cc1C,4.74
9,Cc1ccc2cc(CN(CCN(C)C)C(=S)Nc3ccccc3)c(=O)[nH]c2c1C,-49.9
10,CC(/C=N/Nc1nc2ccccc2[nH]1)=C\c1ccccc1,-41.8
11,Cc1nn(Cc2ccccc2Cl)c(Cl)c1C(=O)O,8.83
12,COc1ccc(/C=C/C(=O)NC(=S)N2C[C@H]3C[C@H](C2)c2cccc(=O)n2C3)cc1OC,6.67
13,NC12CC3CC(C1)CC(CO)(C3)O2,8.54
14,Cc1ccc(NC(=O)Cn2nnc(-c3ccccc3NC(=O)c3cccs3)n2)cc1,21.7
15,CCC1(CC)C(=O)C2=C3C1[C@H](C(=O)OC)C=C(C(=O)OC)C[C@H]3[C@H]1C(=O)NC(=O)[C@H]1[C@H]2C (some centres unmarked),3.57
16,CCCOc1ccc(C2NC(=S)NC(c3ccccc3)=C2C(=O)Nc2ccc(C)cc2)cc1OC (centres unmarked),0.514
17,CCCCn1nc(C(=O)Nc2cccc(C(=O)NC3CC3)c2)c2ccccc2c1=O,-82.6
18,CC(C)(C)n1nnnc1C(c1cccs1)N(Cc1cccnc1)Cc1ccccc1Cl (centres unmarked),-11.4
19,CCOc1ccccc1C(=O)OCC(=O)NCC1CCCCC1,-7.31
20,Cc1cc(=O)oc2cc(OCC(=O)Nc3ccc(CN4CCOCC4)cc3)ccc12,3.15
